{"source": "PubChem BioAssay AID540313", "about": "(Sanford-Burnham Center for Chemical Genomics, 2011)", "note": "Where “and” joins values, the source holds several entries; their conditions need not be identical. Equal entries are not always repeated. The campaign covered roughly 2,500 compounds. Fewer than 10 were called active. The list is a sample of the results. Unmarked numbers belong to inactive results.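 Rule for the calls: active = inhibition of at least 30% at 20 µM; inactive = the rest.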"}
{"test": "colorimetric readout interference by compounds, confirmation, artefact control for Scp-1 inhibitor project, biochemical, single concentration (AID 540313);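 note: compounds added after enzyme reaction finished so only phosphate colour detection is probed; plate controls were DMSO wells with completed Scp-1 reaction for no effect and substrate wells lacking enzyme for full effect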", "details": "Colorimetric interference counterscreen, malachite green absorbance 630 nm; at 20 µM; active compounds read high"}
{"compound": "Cn1c(N)c(C(=O)COC(=O)c2ccc3ccccc3c2)c(=O)n(C)c1=O", "apparent inhibition (interference)": "-13.1%"}
{"compound": "N/C(=N\\OC(=O)N1c2ccccc2Sc2ccccc21)c1ccc(Br)cc1", "apparent inhibition (interference)": "-18.1%"}
{"compound": "O=[N+]([O-])c1cc(S(=O)(=O)Nc2cccc(Cl)c2)ccc1N=Nc1c(O)[nH]c2ccccc12", "apparent inhibition (interference)": "-15.6%"}
{"compound": "CCOC(=O)C1CCCN(C(=O)CN(c2ccc(OC)cc2)S(=O)(=O)c2c(C)noc2C)C1", "note": "(stereo not given)", "apparent inhibition (interference)": "-13.4%"}
{"compound": "C[n+]1ccc(C(=O)NCc2ccccc2)cc1", "apparent inhibition (interference)": "-18.9%"}
{"compound": "CCOC(=O)C1=C(C)c2ccccc2OC1(C)C(=O)OCC", "note": "(stereo not given)", "apparent inhibition (interference)": "-21.7%"}
{"compound": "O=C(CNC(=O)C(c1ccccc1)c1ccccc1)N/N=C\\c1ccc2c(c1)OCO2", "apparent inhibition (interference)": "-8.18%"}
{"compound": "CCC(=O)Nc1ccccc1N1CCN(S(C)(=O)=O)CC1", "apparent inhibition (interference)": "-13.4%"}
{"compound": "C=Cc1ccc(C(=O)N2CCCC(CCC(=O)N3CCN(c4ccccn4)CC3)C2)cc1", "note": "(stereo not given)", "apparent inhibition (interference)": "-12.3%"}
{"compound": "CCc1ccc(NC(=O)CS(=O)CC(=O)NCCCc2ccccc2)cc1", "note": "(stereo not given)", "apparent inhibition (interference)": "-6.8%"}
{"compound": "O=C(CCS(=O)(=O)c1ccc(Br)cc1)NCCc1ccc(Cl)cc1", "apparent inhibition (interference)": "-10.1%"}
{"compound": "Cc1ccc(NC(=O)COc2ccc(/C=N\\NC(=O)c3cccnc3)cc2)cc1C", "apparent inhibition (interference)": "-15.6%"}
{"compound": "O=C(CCNC(=O)c1ccccc1)NN=Cc1ccc(Br)o1", "apparent inhibition (interference)": "-15.3%"}
{"compound": "O=C(NN1C(=O)C2C3C=CC(O3)C2C1=O)c1ccccc1", "note": "(stereo not given)", "apparent inhibition (interference)": "-7.63%"}
{"compound": "COc1ccc(Cc2nnc(NC(=O)Cc3cccs3)s2)cc1", "apparent inhibition (interference)": "-7.35%"}
{"compound": "CCCCSc1nnc(-c2ccc(C)cc2)o1", "apparent inhibition (interference)": "-17.8%"}
{"compound": "CSc1ccc(/C=N/NC(=O)c2cccc(Cl)c2)cc1", "apparent inhibition (interference)": "-14.2%"}
{"compound": "Cc1oc2c(C)c3oc(=O)c(CC(=O)N[C@@H](CC(C)C)C(=O)N[C@@H](Cc4ccccc4)C(=O)O)c(C)c3cc2c1C", "apparent inhibition (interference)": "-9.01%"}
{"compound": "O=C(c1cc2c(s1)CCC2)N1CCN(c2ccccc2)CC1", "apparent inhibition (interference)": "-15.9%"}
{"compound": "COc1ccc(S(=O)(=O)c2c[nH]c(=S)[nH]c2=O)cc1Cl", "apparent inhibition (interference)": "-5.98%"}
{"compound": "COCCCn1c(Cc2csc(Nc3cccc(Cl)c3)n2)nnc1SCC(=O)OC1CCCCC1", "apparent inhibition (interference)": "-7.61%"}
{"compound": "C=CC1C(OC2OC(CO)C(O)C(O)C2O)OC=C(C(=O)OC)C1CC1CC(=O)CC(CC(=O)CCc2ccc(O)cc2)O1", "note": "(stereo not given)", "apparent inhibition (interference)": "-16.9%"}
{"compound": "COC(=O)c1ccc(-c2c(-c3ccccc3)ncc3cc(OC)c(OC)cc23)cc1", "apparent inhibition (interference)": "-3.78%"}
{"compound": "CCOc1ccc2nc(N(CCCN(C)C)C(=O)c3ccc(C(=O)c4ccccc4)cc3)sc2c1", "apparent inhibition (interference)": "-0.21%"}
{"compound": "COc1cc(/C=C/C2=CC(C)(C)NC(=S)N2)cc(OC)c1OC", "apparent inhibition (interference)": "-12%"}
{"compound": "COC(=O)CNC(=O)C(CCSC)NC(C)=O", "note": "(stereo not given)", "apparent inhibition (interference)": "-13.1%"}
{"compound": "COc1cc(SC)ccc1C(=O)NNC(=O)C1COc2ccccc2O1", "note": "(stereo not given)", "apparent inhibition (interference)": "-1.3%"}
{"compound": "COC(=O)C[n+]1cccc2ccccc21", "apparent inhibition (interference)": "-9.28%"}
{"compound": "CC1=NN(C(=O)CCc2ccccc2O)C(O)(C(F)(F)F)C1", "note": "(stereo not given)", "apparent inhibition (interference)": "-14%"}
{"compound": "Cc1c(Cl)cnc(NC(=O)COC(=O)c2ccc(S(=O)(=O)NCc3ccco3)cc2)c1Cl", "apparent inhibition (interference)": "-10.4%"}
{"compound": "O=C(COc1ccc(-n2cnnn2)cc1)Nc1ccccc1Cl", "apparent inhibition (interference)": "-15.1%"}
{"compound": "COc1ccc(N2CCN(C(=O)CSc3nc4cc(OC)c(OC)cc4cc3C#N)CC2)cc1", "apparent inhibition (interference)": "-7.08%"}
{"compound": "O=C(N/N=C/c1ccco1)c1ccc(C(=O)N/N=C/c2ccco2)o1", "apparent inhibition (interference)": "-14.2%"}
{"compound": "C[N+](C)(C)CCNC(=O)c1cc[n+](Cc2ccccc2)c(/C=N/O)c1", "apparent inhibition (interference)": "-12%"}
{"compound": "Cc1cc(C(=O)OCC(=O)NCc2ccco2)c(C)n1-c1ccccc1", "apparent inhibition (interference)": "-9.53%"}
{"compound": "COc1cc(Cl)cc(C2NC(=O)NC(C)=C2C(=O)NCc2ccccc2)c1O", "note": "(stereo not given)", "apparent inhibition (interference)": "-16.4% and -17.8%"}
{"compound": "O=C(COC(=O)c1cnc(Cl)c(Cl)c1)NCc1ccco1", "apparent inhibition (interference)": "-17.8%"}
{"compound": "O=C(COC(=O)c1ccccc1O)NCc1ccco1", "apparent inhibition (interference)": "-13.4%"}
{"compound": "COc1cccc(CC(=O)OCC(=O)NCc2ccc3c(c2)OCO3)c1", "apparent inhibition (interference)": "-8.18%"}
{"compound": "CC(C)CCOc1ccc(C(=O)C[N+]2(C)CCOCC2)cc1", "apparent inhibition (interference)": "-0.2%"}
{"compound": "CO/N=C(\\C(=O)N[C@@H]1C(=O)N2C(C(=O)O)=C(COC(C)=O)CS[C@H]12)c1csc(N)n1", "note": "(stereo in doubt)", "apparent inhibition (interference)": "-15.6%"}
{"compound": "O=c1[nH]n(-c2ccc([N+](=O)[O-])cc2)c(=O)c2ccccc12", "apparent inhibition (interference)": "-12.9%"}
{"compound": "CCCCCN1CC(O)=C(c2nc(-c3ccc(Cl)cc3)cs2)C1=N", "apparent inhibition (interference)": "-5.98%"}
{"compound": "CC(=O)Nc1ccccc1Sc1ccc2c3c(cccc13)C(=O)N(c1ccc(C)cc1)C2=O", "apparent inhibition (interference)": "-10.1%"}
{"compound": "Cc1ccc(C2(C)NC(=O)N(CC(=O)Nc3ccccc3C(=O)N3CCCCC3)C2=O)cc1", "note": "(stereo not given)", "apparent inhibition (interference)": "-11.4%"}
{"compound": "O=C1CCC(CCC(=O)N2CCCC(C(=O)c3ccc(Cl)cc3)C2)=NN1", "note": "(stereo not given)", "apparent inhibition (interference)": "-3.23%"}
{"compound": "Cc1ccc(NC(=O)COC(=O)C2C3CC4OC(=O)C2C4C3)cc1Cl", "note": "(stereo not given)", "apparent inhibition (interference)": "-4.6%"}
{"compound": "CC(C)c1ccc(NC(=S)NNc2ccc(Cl)c(C(=O)O)c2)cc1", "apparent inhibition (interference)": "-8.44%"}
{"compound": "COc1ccc(Cl)cc1NC(=O)CCS(=O)(=O)c1ccc(Br)cc1", "apparent inhibition (interference)": "-18.6%"}
{"compound": "CS(=O)(=O)C1=NN2C(=N)/C(=C\\c3ccc(OCCOc4ccccc4)cc3)C(=O)N=C2S1", "apparent inhibition (interference)": "-4.6%"}
{"compound": "CC[n+]1c(C)n(-c2ccccc2)c2ccc(NC(C)=O)cc21", "apparent inhibition (interference)": "-13.9%"}
{"compound": "Cc1ccc(NC(=O)c2cc(-c3ccc(C)o3)nc3ccccc23)nc1", "apparent inhibition (interference)": "-3.5%"}
{"compound": "O=C(Nc1cccnc1)c1cc2cc(Br)ccc2oc1=O", "apparent inhibition (interference)": "-8.18%"}
{"compound": "C[C@H](CO)N1C[C@H](C)[C@@H](CN(C)C(=O)NC2CCCCC2)Oc2ccc(NC(=O)c3ccncc3)cc2C1=O", "apparent inhibition (interference)": "-14.8%"}
{"compound": "O=C(Nc1cccc(F)c1)c1cc(-c2ccco2)nc2ccccc12", "apparent inhibition (interference)": "-4.88%"}
{"compound": "COc1ccc(NC(=O)CN(C)C(=O)/C=C/c2cn(Cc3ccccc3)nc2-c2cccnc2)cc1", "apparent inhibition (interference)": "-11.7%"}
{"compound": "Cc1ccn2c(=O)nc(SCC(=O)NCc3ccc4c(c3)OCO4)nc2c1", "apparent inhibition (interference)": "-8.16%"}
{"compound": "N#Cc1ccccc1CN1C(=O)S/C(=C/c2cccn2-c2cccc(C(=O)O)c2)C1=O", "apparent inhibition (interference)": "-14.7%"}
{"compound": "Cc1ccc(CCNC(=O)c2ccc3nc4ccccc4c(=O)n3c2)cc1", "apparent inhibition (interference)": "0.61%"}
{"compound": "Cc1ccc(SCC(=O)NC(=O)NCc2ccco2)c(C)c1", "apparent inhibition (interference)": "-4.05%"}
{"compound": "O=C(COC(=O)c1ccc(F)cc1F)Nc1ncccn1", "apparent inhibition (interference)": "-16.9%"}
{"compound": "CNS(=O)(=O)c1cccc(C(=O)OCC(=O)N2c3ccccc3NC(=O)C2(C)C)c1", "apparent inhibition (interference)": "-15.3%"}
{"compound": "COc1cccc2cc(-c3cc(=O)oc4cc(C)c(O)cc34)oc12", "apparent inhibition (interference)": "-23.3%"}
{"compound": "COC(=O)c1ccccc1NC(=O)C1(S(=O)(=O)c2ccc(Cl)cc2)CC1", "apparent inhibition (interference)": "-20.5%"}
{"compound": "O=C(CCC(=O)N/N=C/c1ccc(Br)o1)N/N=C/c1ccc(Br)o1", "apparent inhibition (interference)": "-16.4%"}
